Compound in this assay: Nc1ncnc2c1ncn2[C@@H]1O[C@H](COP(=O)(O)OP(=O)(O)OP(=O)(O)O)[C@@H](O)[C@H]1O [adenosine 5'-triphosphate]
Kind of assay: log2 fold change of tryptic peptide abundance, ligand vs vehicle (limited proteolysis) (log2 ratio); higher = more trypsin-susceptible (destabilized). As to conditions: ligand concentration: 5 mM; sample: E. coli desalted lysate; replicate design: treated before aliquoting. The procedure:
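HT-PELSA: desalted E. coli K-12 BW25113 lysate (with 12 mM MgCl2) incubated with 5 mM ATP (pH 7) or water for 30 min at 25 C, then a 4 min trypsin pulse at 22 C. Peptides were quantified by DIA-MS (4 replicates). Value is the peptide log2 fold change (treated/control); negative = stabilized. Scale: negative = ligand-stabilized region.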
Sequence of UniProt P76556 (P76556 whole entry): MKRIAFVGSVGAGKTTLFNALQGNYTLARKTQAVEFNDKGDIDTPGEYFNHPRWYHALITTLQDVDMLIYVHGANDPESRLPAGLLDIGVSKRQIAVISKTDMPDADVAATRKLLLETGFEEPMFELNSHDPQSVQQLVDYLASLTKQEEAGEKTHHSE
Sequence of UniProt P0ACL0 (P0ACL0 whole entry): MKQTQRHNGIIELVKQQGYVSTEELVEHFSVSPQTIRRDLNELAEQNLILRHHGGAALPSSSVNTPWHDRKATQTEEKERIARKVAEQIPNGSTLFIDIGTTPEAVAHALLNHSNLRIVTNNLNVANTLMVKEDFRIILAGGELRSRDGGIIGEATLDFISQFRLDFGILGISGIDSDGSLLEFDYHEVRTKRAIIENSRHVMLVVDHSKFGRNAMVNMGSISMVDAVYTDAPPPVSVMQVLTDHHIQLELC
Sequence of UniProt P37759 (P37759 whole entry): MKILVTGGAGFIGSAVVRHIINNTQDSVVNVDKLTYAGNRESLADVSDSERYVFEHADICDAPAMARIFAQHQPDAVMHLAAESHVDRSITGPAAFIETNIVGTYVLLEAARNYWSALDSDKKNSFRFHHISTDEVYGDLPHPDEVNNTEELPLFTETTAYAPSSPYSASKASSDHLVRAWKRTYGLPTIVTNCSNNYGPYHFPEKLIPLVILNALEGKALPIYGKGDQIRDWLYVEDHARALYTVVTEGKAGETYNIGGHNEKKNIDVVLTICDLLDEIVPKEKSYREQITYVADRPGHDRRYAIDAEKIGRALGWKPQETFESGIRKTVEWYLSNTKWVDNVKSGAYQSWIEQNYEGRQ
Sequence of UniProt P13518 (P13518 whole entry): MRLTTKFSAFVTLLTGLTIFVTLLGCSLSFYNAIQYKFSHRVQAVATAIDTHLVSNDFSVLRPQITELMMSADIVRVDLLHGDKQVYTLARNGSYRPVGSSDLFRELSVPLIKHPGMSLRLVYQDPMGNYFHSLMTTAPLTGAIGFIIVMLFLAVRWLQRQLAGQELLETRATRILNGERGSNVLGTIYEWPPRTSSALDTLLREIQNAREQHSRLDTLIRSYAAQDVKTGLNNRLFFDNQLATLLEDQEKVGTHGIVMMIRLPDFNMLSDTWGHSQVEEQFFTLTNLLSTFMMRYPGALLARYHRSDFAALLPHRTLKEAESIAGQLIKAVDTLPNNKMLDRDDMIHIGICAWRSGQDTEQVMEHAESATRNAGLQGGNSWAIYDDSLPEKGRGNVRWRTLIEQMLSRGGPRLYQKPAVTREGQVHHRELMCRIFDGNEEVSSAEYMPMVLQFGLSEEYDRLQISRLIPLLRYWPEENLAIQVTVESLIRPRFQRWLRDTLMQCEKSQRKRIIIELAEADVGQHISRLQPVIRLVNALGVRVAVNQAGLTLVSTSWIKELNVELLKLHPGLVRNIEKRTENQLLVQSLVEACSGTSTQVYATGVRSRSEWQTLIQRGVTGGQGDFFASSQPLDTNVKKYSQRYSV
Sequence of UniProt P37903 (P37903 whole entry): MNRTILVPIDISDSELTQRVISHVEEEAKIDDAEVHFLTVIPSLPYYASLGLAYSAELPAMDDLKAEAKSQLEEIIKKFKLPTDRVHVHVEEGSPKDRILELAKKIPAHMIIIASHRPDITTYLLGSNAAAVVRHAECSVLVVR
Sequence of UniProt P21865 (P21865 whole entry): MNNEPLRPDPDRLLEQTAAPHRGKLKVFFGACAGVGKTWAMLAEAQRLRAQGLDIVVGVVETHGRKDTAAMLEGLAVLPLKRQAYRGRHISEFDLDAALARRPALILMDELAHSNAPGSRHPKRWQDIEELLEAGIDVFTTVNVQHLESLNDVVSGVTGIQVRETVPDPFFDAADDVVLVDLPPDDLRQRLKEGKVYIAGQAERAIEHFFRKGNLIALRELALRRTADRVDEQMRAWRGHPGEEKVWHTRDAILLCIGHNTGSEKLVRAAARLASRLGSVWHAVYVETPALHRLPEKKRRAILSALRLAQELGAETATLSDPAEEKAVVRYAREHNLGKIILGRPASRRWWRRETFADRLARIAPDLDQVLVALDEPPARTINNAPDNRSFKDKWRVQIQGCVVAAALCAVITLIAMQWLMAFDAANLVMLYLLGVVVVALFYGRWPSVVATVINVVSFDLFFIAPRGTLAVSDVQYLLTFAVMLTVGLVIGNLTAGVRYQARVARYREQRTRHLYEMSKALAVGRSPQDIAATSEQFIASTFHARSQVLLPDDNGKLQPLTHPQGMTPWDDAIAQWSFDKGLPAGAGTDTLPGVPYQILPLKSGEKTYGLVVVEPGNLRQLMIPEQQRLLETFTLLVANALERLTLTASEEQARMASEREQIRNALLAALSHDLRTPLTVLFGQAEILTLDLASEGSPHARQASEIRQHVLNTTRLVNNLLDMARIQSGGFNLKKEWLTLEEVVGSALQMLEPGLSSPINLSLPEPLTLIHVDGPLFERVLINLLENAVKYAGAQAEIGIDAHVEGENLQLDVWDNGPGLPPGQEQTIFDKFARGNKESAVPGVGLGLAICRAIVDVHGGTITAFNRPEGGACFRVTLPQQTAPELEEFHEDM
Sequence of UniProt P0AAT4 (P0AAT4 whole entry): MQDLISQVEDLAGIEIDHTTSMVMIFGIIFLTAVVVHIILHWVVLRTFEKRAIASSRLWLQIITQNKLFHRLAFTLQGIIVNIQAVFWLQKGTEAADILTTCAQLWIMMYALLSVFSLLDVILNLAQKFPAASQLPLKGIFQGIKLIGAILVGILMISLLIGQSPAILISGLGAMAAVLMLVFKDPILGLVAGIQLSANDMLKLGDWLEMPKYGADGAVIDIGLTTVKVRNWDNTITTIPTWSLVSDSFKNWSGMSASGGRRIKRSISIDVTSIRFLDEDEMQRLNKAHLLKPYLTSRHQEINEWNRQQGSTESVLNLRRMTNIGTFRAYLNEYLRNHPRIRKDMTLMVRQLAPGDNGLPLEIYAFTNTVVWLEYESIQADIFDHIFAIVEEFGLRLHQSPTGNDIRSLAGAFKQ
Sequence of UniProt Q46802 (Q46802 whole entry): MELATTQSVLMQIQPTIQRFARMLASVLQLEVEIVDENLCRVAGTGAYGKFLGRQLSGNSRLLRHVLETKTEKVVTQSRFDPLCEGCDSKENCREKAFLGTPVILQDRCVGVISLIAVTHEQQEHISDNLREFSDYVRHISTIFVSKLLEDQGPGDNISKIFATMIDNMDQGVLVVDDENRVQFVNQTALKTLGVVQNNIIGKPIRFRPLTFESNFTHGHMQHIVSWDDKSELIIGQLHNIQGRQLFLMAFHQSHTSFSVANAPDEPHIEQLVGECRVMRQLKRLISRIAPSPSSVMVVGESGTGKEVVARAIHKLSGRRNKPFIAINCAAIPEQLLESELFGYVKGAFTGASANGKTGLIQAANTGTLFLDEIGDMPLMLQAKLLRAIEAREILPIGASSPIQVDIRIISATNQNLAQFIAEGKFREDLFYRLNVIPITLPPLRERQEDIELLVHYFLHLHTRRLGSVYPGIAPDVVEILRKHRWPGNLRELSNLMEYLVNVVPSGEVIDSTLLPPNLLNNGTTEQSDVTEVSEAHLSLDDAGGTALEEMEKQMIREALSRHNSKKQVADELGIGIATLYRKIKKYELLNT
Sequence of UniProt P64624 (P64624 whole entry): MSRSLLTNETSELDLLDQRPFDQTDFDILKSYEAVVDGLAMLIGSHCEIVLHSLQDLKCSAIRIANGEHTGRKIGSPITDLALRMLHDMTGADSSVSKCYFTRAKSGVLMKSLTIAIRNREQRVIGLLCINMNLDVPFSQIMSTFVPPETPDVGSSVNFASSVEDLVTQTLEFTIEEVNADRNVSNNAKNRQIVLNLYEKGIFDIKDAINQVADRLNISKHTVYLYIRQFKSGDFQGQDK
Sequence of UniProt P0AG14 (P0AG14 whole entry): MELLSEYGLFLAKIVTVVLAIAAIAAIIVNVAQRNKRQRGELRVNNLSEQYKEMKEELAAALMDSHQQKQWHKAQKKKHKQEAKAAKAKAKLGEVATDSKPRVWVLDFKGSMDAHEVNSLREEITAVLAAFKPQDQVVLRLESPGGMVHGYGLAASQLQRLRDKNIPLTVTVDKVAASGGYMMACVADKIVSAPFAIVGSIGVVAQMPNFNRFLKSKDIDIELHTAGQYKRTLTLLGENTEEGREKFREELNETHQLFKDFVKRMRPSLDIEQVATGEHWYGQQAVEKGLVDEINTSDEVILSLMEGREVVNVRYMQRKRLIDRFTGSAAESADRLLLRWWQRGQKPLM
Sequence of UniProt P75957 (P75957 whole entry): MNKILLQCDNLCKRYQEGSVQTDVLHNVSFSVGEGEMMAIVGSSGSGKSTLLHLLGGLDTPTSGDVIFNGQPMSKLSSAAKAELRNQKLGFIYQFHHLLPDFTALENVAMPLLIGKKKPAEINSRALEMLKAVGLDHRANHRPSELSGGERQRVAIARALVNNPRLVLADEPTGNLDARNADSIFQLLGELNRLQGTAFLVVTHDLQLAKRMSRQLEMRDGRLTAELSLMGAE
Sequence of UniProt P25539 (P25539 whole entry): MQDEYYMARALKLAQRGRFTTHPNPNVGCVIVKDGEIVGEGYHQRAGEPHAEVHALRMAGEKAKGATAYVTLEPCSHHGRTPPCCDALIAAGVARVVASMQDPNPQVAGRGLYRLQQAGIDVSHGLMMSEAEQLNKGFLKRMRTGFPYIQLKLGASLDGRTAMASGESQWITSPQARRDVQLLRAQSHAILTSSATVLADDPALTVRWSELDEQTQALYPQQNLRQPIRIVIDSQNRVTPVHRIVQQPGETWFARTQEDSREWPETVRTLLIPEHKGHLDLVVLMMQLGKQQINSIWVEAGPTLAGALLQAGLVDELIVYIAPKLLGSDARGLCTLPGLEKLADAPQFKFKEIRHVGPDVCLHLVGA
Sequence of UniProt P37025 (P37025 whole entry): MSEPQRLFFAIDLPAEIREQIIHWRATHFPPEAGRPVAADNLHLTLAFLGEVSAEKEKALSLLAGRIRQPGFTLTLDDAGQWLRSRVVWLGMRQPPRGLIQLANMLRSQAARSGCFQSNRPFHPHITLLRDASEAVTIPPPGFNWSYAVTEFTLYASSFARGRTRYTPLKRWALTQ
As to “UniProt P21865 (peptide sequence: AIEHFFR, peptide start residue: 205)”, the log2 fold change amounted to 0.436.

“UniProt P37759 (peptide sequence: EQITYVADRPGHDRR, peptide start residue: 289)”: the log2 fold change is -0.709.

In the case of “UniProt P33602 (peptide sequence: IAPYYHLFGSDELSQR, peptide start residue: 812)”, the log2 fold change worked out at 0.28.

For “UniProt P04968 (peptide sequence: EALLAVTIPEEK, peptide start residue: 338)”, the log2 fold change came out at 0.397.

For “UniProt Q46802 (peptide sequence: GAFTGASANGK, peptide start residue: 347)”, the log2 fold change is -0.841.

In the case of “UniProt P46887 (peptide sequence: GKFIPSKDGFSTDQSK, peptide start residue: 60)”, the log2 fold change was found to be 0.606.

Take “UniProt P0DMC5 (peptide sequence: FTDTGCIVLHVR, peptide start residue: 600)”: the log2 fold change was -1.13.

“UniProt P13518 (peptide sequence: LYQKPAVTR, peptide start residue: 414)”: the log2 fold change was found to be 0.793.

“UniProt Q46927 (peptide sequence: QINPECR, peptide start residue: 95)”: the log2 fold change is -2.51.

With “UniProt P36999 (peptide sequence: RYPQVTFCVASSHR, peptide start residue: 128)”, the log2 fold change was -0.656.

For “UniProt P75919 (peptide sequence: LLSDDPAKGEGK, peptide start residue: 249)”, the log2 fold change is -0.826.

In the case of “UniProt P08401 (peptide sequence: NVQEGGVLASLR, peptide start residue: 457)”, the log2 fold change was determined as 0.651.

As to “UniProt P14175 (peptide sequence: YIEQGLSK, peptide start residue: 24)”, the log2 fold change is 1.4.

With “UniProt P76556 (peptide sequence: IAFVGSVGAGK, peptide start residue: 4)”, the log2 fold change is -0.693.

Consider “UniProt P77775 (peptide sequence: TGVVLAPDGGILGK, peptide start residue: 163)”, for which the log2 fold change is -0.725.

On to “UniProt P0AB12 (peptide sequence: VVSVETAQAAR, peptide start residue: 129)”, for which the log2 fold change was determined as 0.652.

With “UniProt P0AD19 (peptide sequence: GLAMGTASHALGTAR, peptide start residue: 178)”, the log2 fold change was -0.978.

Take “UniProt P00893 (peptide sequence: HSQSYMQSLPDFVR, peptide start residue: 493)”: the log2 fold change amounted to 0.316.

Regarding “UniProt Q06065 (peptide sequence: FSSENQR, peptide start residue: 334)”, the log2 fold change was -2.8.

With “UniProt P00490 (peptide sequence: QCNPALAALLDK, peptide start residue: 460)”, the log2 fold change was determined as 1.07.

In the case of “UniProt P75957 (peptide sequence: KKPAEINSR, peptide start residue: 117)”, the log2 fold change was -1.5.

As for “UniProt P0AG14 (peptide sequence: VNNLSEQYK, peptide start residue: 44)”, the log2 fold change is -0.765.

Regarding “UniProt P37025 (peptide sequence: VVWLGMR, peptide start residue: 87)”, the log2 fold change was -0.685.

Take “UniProt P40719 (peptide sequence: RFTSDAAHELR, peptide start residue: 239)”: the log2 fold change is -2.75.

For the target “UniProt P0ACN7 (peptide sequence: LMDCELIIR, peptide start residue: 326)”, the log2 fold change is 1.5.

Consider “UniProt P37903 (peptide sequence: VHVHVEEGSPKDR, peptide start residue: 86)”, for which the log2 fold change is -1.8.

Turning to “UniProt P52101 (peptide sequence: AMIFEPFFQGSHQR, peptide start residue: 414)”, the log2 fold change worked out at 0.36.

Consider “UniProt P25519 (peptide sequence: IDRDEENKPNR, peptide start residue: 329)”, for which the log2 fold change is -1.08.

For “UniProt P76085 (peptide sequence: QLGGDASGCSLR, peptide start residue: 198)”, the log2 fold change is -1.23.

For the target “UniProt P0AAT4 (peptide sequence: AHLLKPYLTSR, peptide start residue: 288)”, the log2 fold change was 0.38.

Regarding “UniProt P31060 (peptide sequence: ALAGELPLLKGER, peptide start residue: 48)”, the log2 fold change is -1.32.

With “UniProt P76422 (peptide sequence: NTHGTGCTLSAALAALRPR, peptide start residue: 207)”, the log2 fold change is -1.45.

Take “UniProt P20966 (peptide sequence: FAGKPMYR, peptide start residue: 175)”: the log2 fold change was found to be 1.06.

On to “UniProt P23836 (peptide sequence: VLVVEDNALLR, peptide start residue: 3)”, for which the log2 fold change was found to be 0.563.

Take “UniProt P06709 (peptide sequence: VKWPNDLYLQDR, peptide start residue: 171)”: the log2 fold change is -0.523.

In the case of “UniProt P0ACL0 (peptide sequence: IILAGGELR, peptide start residue: 137)”, the log2 fold change is -0.596.

“UniProt P75767 (peptide sequence: VLSSLSSLGSR, peptide start residue: 24)”: the log2 fold change is -1.19.

On to “UniProt P25539 (peptide sequence: LADAPQFK, peptide start residue: 342)”, for which the log2 fold change was -0.381.

As to “UniProt P64624 (peptide sequence: QIVLNLYEK, peptide start residue: 192)”, the log2 fold change was 0.361.

Consider “UniProt Q46925 (peptide sequence: SQFAEAQR, peptide start residue: 53)”, for which the log2 fold change was -0.663.

These data come from the supplement of paper PMC12819154, “High-throughput peptide-centric local stability assay extends protein–ligand identification to membrane proteins, tissues and bacteria” (Nature Structural & Molecular Biology, 2025).
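Note: lysate desalted by size exclusion to strip endogenous ATP, peptide intensities built from DIA-NN precursor signals, and peptides missing any value discarded before comparison.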
